AmpC inh detg: qHTS Inhibitors of AmpC Beta-Lactamase (assay with detergent) | Potency, µM (series often up to 114 µM), without a hit: at the highest dose activity change, negative = inhibition, hits mostly inhibitors | 0.041% of 370,000 active | P00811 | AmpC hydrolysis of nitrocefin, absorbance 480 nm, 0.01% Triton;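 note: 0% = no-compound wells and -100% = no-enzyme wells; nearly all actives have a fitted effect of over 25% in size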
Target sequence (P00811 whole entry, looked up): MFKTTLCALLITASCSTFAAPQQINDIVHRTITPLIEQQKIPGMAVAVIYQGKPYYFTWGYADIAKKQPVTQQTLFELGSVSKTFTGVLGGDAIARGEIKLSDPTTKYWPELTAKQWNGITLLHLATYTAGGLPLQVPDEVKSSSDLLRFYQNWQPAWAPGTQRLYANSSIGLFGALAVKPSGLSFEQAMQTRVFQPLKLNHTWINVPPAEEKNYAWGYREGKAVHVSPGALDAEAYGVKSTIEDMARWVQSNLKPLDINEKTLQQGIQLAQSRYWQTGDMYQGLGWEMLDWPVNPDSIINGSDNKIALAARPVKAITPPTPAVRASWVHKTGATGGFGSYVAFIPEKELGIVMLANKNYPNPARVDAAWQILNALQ
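20 mM phosphate pH 7.0 + 0.01% (detergent screen) or 0.0001% Triton X-100; 5.3 nM AmpC reagent; cpd preinc 15 min RT; nitrocefin (800 uM stock) to start; A480 q20 s × 4 min; Activity was normalised to no-enzyme and no-compound control wells.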
AmpC inh no detg: qHTS Inhibitors of AmpC Beta-Lactamase (assay without detergent). P00811. AmpC nitrocefin hydrolysis, absorbance 480 nm, 0.0001% Triton. Potency, µM (highest dose often 57.1 µM), without a hit: top-dose activity change, negative = inhibition, most hits filed as inhibitors. 0.52% of 330,000 active;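 note: plate controls were no compound for no effect and no enzyme for full effect; nearly all actives have a fitted effect of over 20% in size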
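20 mM phosphate pH 7.0 + 0.01% (detergent screen) or 0.0001% Triton X-100; 5.3 nM AmpC reagent; cpd preinc 15 min RT; nitrocefin (800 uM stock) to start; A480 q20 s × 4 min; Activity was normalised to no-enzyme and no-compound control wells.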
Sm TGR block: qHTS Assay for the Inhibitors of Schistosoma Mansoni Peroxiredoxins; Schistosoma mansoni thioredoxin glutathione reductase (TGR), Q962Y6; purified TGR, DTNB reduction, TNB absorbance 405 nm; Potency, µM (highest dose often 114 µM), for inactives: at the highest dose activity change, negative = inhibition, usual class: inhibitors; 3% of 360,000 active; AID 485364, 2010; note: nearly all actives have a fitted effect of over 60% in size
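Kinetic colorimetric format: TGR-catalysed, NADPH-driven DTNB reduction monitored via TNB absorbance. Enzyme dispensed at 20 nM; compound exposure 15 min at room temperature before reaction start.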
An asterisk follows results filed as active; [ ] = another dose, or the depositor's remark. A selection: hits, their analogues and other compounds. The true share with any hit is near 3.3%. Calls come from the whole dose curve; as a rule, active = well fitted curve in the direction sought with a large enough effect; inconclusive = small, poorly fitted or top-dose-only effect, or another doubt; inactive = no such curve, though single readings can be large; an effect the other way counts as inactive or inconclusive. Unless noted, % is set by controls: 0 for no effect and ±100 for the full control effect; potency is the fitted concentration of half-maximal effect.

`COc1ccc(C(=O)N/C(=C\c2cn(C)c3ccccc23)C(=O)N2CCOCC2)cc1OC` gave AmpC inh detg -1.2%, AmpC inh no detg 137.3% and Sm TGR block -27.8%.
`COc1cccc(NC(=S)NC(=O)c2cccnc2)c1` gave AmpC inh detg -13.1%, AmpC inh no detg -25.8% and Sm TGR block 11.2µM*.
`O=C(c1ccco1)N1CCN(c2c(-c3ccccc3)c3cc(Cl)ccc3[nH]c2=O)CC1` gave AmpC inh detg inconclusive, AmpC inh no detg 90.5% and Sm TGR block -22.9%.
Screening Cc1ccc(NS(=O)(=O)c2ccc3c(c2)CCCN3C(=O)C2CCC2)c(C)c1 returned AmpC inh detg -2.2% and Sm TGR block -0.6%.
`O=C(NCc1ccccc1)C1(CC2CC(c3ccccc3)=NO2)CCNCC1` (stereo not given) gave AmpC inh detg 2.0%, AmpC inh no detg 81.3% and Sm TGR block 50.1µM*.
`O=C(NCCN1CCOCC1)c1cc(-c2ccc(Cl)cc2)on1` gave AmpC inh detg 3.3%, AmpC inh no detg -1.5% and Sm TGR block 18.8%.
`O=[N+]([O-])c1cc(S(=O)(=O)C(F)(F)F)ccc1Sc1nc2ccccc2s1` gave AmpC inh detg -2.3%, AmpC inh no detg -36.5% and Sm TGR block 14.1µM*.
Screening CCN(CC)c1ccc(NC(=O)CCc2nnc3ccc(N4CCCC4)nn23)c(C)c1 returned AmpC inh detg -10.7%, AmpC inh no detg 63.9% and Sm TGR block -20.5%.
Cc1cccc(N2CCN(C(=O)c3ccc4c(c3)NC(=O)C(CSCc3cccc(F)c3)N4)CC2C)c1 (stereo not given) was read as AmpC inh detg -6.2%, AmpC inh no detg -16.3% and Sm TGR block 0.0%.
For COc1ccc(-n2cc(C(=O)NCc3ccccc3)c3ccccc3c2=O)cc1 the results were AmpC inh detg 4.1% and Sm TGR block -7.4%.
CCOc1ccc(Br)cc1CNCCSc1nnnn1-c1ccccc1 was read as AmpC inh detg 6.7% and Sm TGR block 8.3%.
`O=S(=O)(/N=C(/c1ccccc1)N1CCCCC1)c1ccccc1` gave AmpC inh detg -11.4%, AmpC inh no detg -10.0% and Sm TGR block 0.9%.
For CC(Oc1ccc(-c2ccccc2)c(F)c1)c1ccn(S(=O)(=O)c2ccc(F)cc2)n1 (stereo not given) the results were AmpC inh detg -8.0%, AmpC inh no detg -20.9% and Sm TGR block 10.3%.
For COc1ccc(NC(=O)c2c(N)c(C(=O)c3ccc(C)cc3)n3ccccc23)cc1OC the results were AmpC inh detg 19.8% and Sm TGR block 0.7%.
For CC(C)=CC(=O)OCC(=O)Nc1ccc(SC(F)F)cc1 the results were AmpC inh detg -5.0%, AmpC inh no detg -19.1% and Sm TGR block 5.1%.
For O=C(O)c1ccc(NS(=O)(=O)c2ccc3c(c2)C2C=CCC2C(c2ccccc2F)N3)cc1 (stereo not given) the results were AmpC inh detg inconclusive, AmpC inh no detg -51.0% and Sm TGR block 28.2µM*.
CCOc1cc(C(c2c(C)[nH][nH]c2=O)c2c(C)[nH][nH]c2=O)cc(Cl)c1O was read as AmpC inh detg 2.7%, AmpC inh no detg -24.8% and Sm TGR block 35.5µM*.
For Cc1ccc(OCCOc2cccc(C=C3C(=O)NC(=O)NC3=O)c2)c(C)c1 the results were AmpC inh detg -5.9%, AmpC inh no detg -17.0% and Sm TGR block inconclusive.
Screening O=C(NCc1ccco1)c1ccc2c(c1)C(=O)c1ccccc1-2 returned AmpC inh detg -0.2%, AmpC inh no detg -16.1% and Sm TGR block 12.6µM*.
`OCCC1CCCCN1CC(O)COCc1ccc(Cl)cc1` (stereo not given) gave AmpC inh detg 3.4%, AmpC inh no detg -11.7% and Sm TGR block -17.9%.
For CCN1CCN(C(=O)N(CC(=O)Nc2ccc(C(N)=O)cc2)S(=O)(=O)c2ccc(C)cc2)CC1 the results were AmpC inh detg inconclusive, AmpC inh no detg -19.4% and Sm TGR block 0.6%.
`CC(=O)c1ccc(NC(=O)c2nc(-c3ccc(Cl)cc3)n3c2CCCCC3)cc1` gave AmpC inh detg 5.1% and Sm TGR block -1.2%.
`CSc1ccc(C2Nc3ccccc3-c3cc(C)nn32)cc1` (stereo not given) gave AmpC inh detg -5.7%, AmpC inh no detg -1.7% and Sm TGR block -2.7%.
For COCCN(Cc1nc(C2(c3ccc(C)cc3)CCCC2)no1)C(C)C the results were AmpC inh detg -6.4%, AmpC inh no detg 145.3% and Sm TGR block -8.5%.
For CC(=O)NC(CCS(C)(=O)=O)C(=O)Nc1ccccc1 (stereo not given) the results were AmpC inh detg inconclusive, AmpC inh no detg 5.01µM* and Sm TGR block -8.2%.
For O=C(CC12CC3CC(CC(Br)(C3)C1)C2)Nc1cccc(S(=O)(=O)NC2=NCCC2)c1 the results were AmpC inh detg -6.2%, AmpC inh no detg -25.9% and Sm TGR block 1.2%.
For COC(=O)C1=C(C)NC(=O)/C1=C\c1ccco1 the results were AmpC inh detg -9.4%, AmpC inh no detg -6.1% and Sm TGR block 25.1µM*.
`COc1ccc(C(=O)/C=C/c2cc(OC)c(O)c(OC)c2)c(F)c1` gave AmpC inh detg 13.0%, AmpC inh no detg -37.5% and Sm TGR block 50.1µM*.
`Cn1c(N2CCN(C(=O)NC34CC5CC(CC(C5)C3)C4)CC2)nc2ccccc21` gave AmpC inh detg 3.2%, AmpC inh no detg -20.3% and Sm TGR block -0.2%.
`COc1ccc(NN=Nc2nc3c([nH]2)c(=O)n(C)c(=O)n3C)cc1` gave AmpC inh detg -0.9%, AmpC inh no detg 0.3% and Sm TGR block 17.8µM*.
Cc1cccc(-c2nc(C)c(CCNC(=O)C(=O)Nc3cccc(Cl)c3C)s2)c1 was read as AmpC inh detg 3.7% and Sm TGR block -14.5%.
For CC(C(=O)NCCN1C(=O)S/C(=C\c2cccnc2)C1=O)N1C(=O)c2ccccc2C1=O (stereo not given) the results were AmpC inh detg 3.4%, AmpC inh no detg -18.2% and Sm TGR block 3.5%.
For Cc1ccc(C)n1-c1ccc(C(=O)NCc2ccncc2)cc1 the results were AmpC inh detg -10.9%, AmpC inh no detg 10.5% and Sm TGR block 22.4µM*.
`Cc1ccc(-c2nc(S(=O)(=O)c3ccc(C)cc3)c(N3CCN(c4ccccc4)CC3)o2)cc1` gave AmpC inh detg 11.7% and Sm TGR block 1.9%.
`O=C(/C=C/c1ccc(O)c(O)c1)c1ccc(S(=O)(=O)N2CCCCCC2)cc1` gave AmpC inh detg inconclusive, AmpC inh no detg 25.1µM* and Sm TGR block -25.2%.
Screening O=C(CCNS(=O)(=O)c1ccc(Cl)cc1)OCC(=O)N1CCN(C(=O)c2ccco2)CC1 returned AmpC inh detg -20.0%, AmpC inh no detg -1.1% and Sm TGR block -16.9%.
`COc1ccc(C(=O)COC(=O)CCN2C(=O)C3CC=CCC3C2=O)c(OC)c1` (stereo not given) gave AmpC inh detg -12.1%, AmpC inh no detg -3.3% and Sm TGR block -12.7%.
Cc1ccccc1CNC(=O)C(=O)NCC(c1ccco1)S(=O)(=O)c1ccc(F)cc1 (stereo not given) was read as AmpC inh detg -3.3% and Sm TGR block 8.91µM*.
